Where “and” joins values, the source holds several entries; their conditions need not be identical. Equal entries are not always repeated. In all, about 5,500 compounds went through this assay and about 2,000 (36%) were called active. About 18% were inconclusive and are not listed. No stated cut-off is given here; in the data, active means normalized growth mostly below about 0.91 (no sharp cut-off); inconclusive means no clear call, values can overlap the other calls; inactive means mostly above about 0.92. Some of the results follow.
Test: chemical genetic growth profiling, strain panel (AID 1159580);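 further: tested at 20 µM; growth read once vehicle control cultures reached saturation at 30 °C; 1 = growth at the plate median or of vehicle wells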
Details: S. cerevisiae deletion strains, growth OD

Measured: normalized growth

NCCc1c[nH]c2ccccc12
inactive: locus YAL013W, strain DEP1, stronger effect = lower value 0.983 and 0.988 | locus YAL021C, strain ccr4, stronger effect = lower value 0.967 | locus YAL026C, strain drs2, stronger effect = lower value 0.96 | locus YAL030W, strain snc1, stronger effect = lower value 0.969 | locus YAL040C, strain CLN3, stronger effect = lower value 1.08 | locus YBL061C, strain skt5, stronger effect = lower value 0.959 | locus YBR009C, strain hhf1, stronger effect = lower value 0.988 | locus YBR021W, strain FUR4, stronger effect = lower value 1.01 | locus YBR023C, strain chs3, stronger effect = lower value 0.945 | locus YBR171W, strain sec66, stronger effect = lower value 0.955 | locus YBR229C, strain ROT2, stronger effect = lower value 0.954 | locus YBR231C, strain swc5, stronger effect = lower value 0.962 | locus YBR279W, strain paf1, stronger effect = lower value 0.942 | locus YCL011C, strain gbp2, stronger effect = lower value 0.945 | locus YCL016C, strain dcc1, stronger effect = lower value 0.98 | locus YCL029C, strain bik1, stronger effect = lower value 0.994 | locus YCL061C, strain MRC1 (second series), stronger effect = lower value 0.998 | locus YCL061C, strain MRC1, stronger effect = lower value 0.967 | locus YCL069W, strain vba3, stronger effect = lower value 0.973 | locus YCR088W, strain abp1, stronger effect = lower value 0.967 | locus YDL005C, strain med2, stronger effect = lower value 0.974 | locus YDL035C, strain GPR1, stronger effect = lower value 0.977 | locus YDL040C, strain nat1, stronger effect = lower value 0.96 | locus YDL074C, strain BRE1, stronger effect = lower value 1 | locus YDL101C, strain DUN1, stronger effect = lower value 0.987 | locus YDL134C, strain PPH21, stronger effect = lower value 0.964 | locus YDL185W, strain tfp1, stronger effect = lower value 0.988 | locus YDL192W, strain arf1, stronger effect = lower value 0.985 | locus YDR001C, strain nth1, stronger effect = lower value 0.954 | locus YDR069C, strain doa4, stronger effect = lower value 0.913 | locus YDR101C, strain arx1, stronger effect = lower value 1.01 | locus YDR137W, strain rgp1, stronger effect = lower value 0.934 | locus YDR150W, strain NUM1, stronger effect = lower value 0.967 | locus YDR159W, strain sac3, stronger effect = lower value 0.925 | locus YDR162C, strain NBP2, stronger effect = lower value 0.954 | locus YDR195W, strain ref2 0.926 | locus YDR297W, strain sur2, stronger effect = lower value 0.967 | locus YDR318W, strain mcm21, stronger effect = lower value 0.999 | locus YDR334W, strain swr1, stronger effect = lower value 0.94 | locus YDR335W, strain msn5, stronger effect = lower value 0.961 | locus YDR363W, strain ESC2, stronger effect = lower value 0.975 | locus YDR388W, stronger effect = lower value 0.997 | locus YDR392W, strain spt3, stronger effect = lower value 1.01 | locus YDR502C, strain sam2, stronger effect = lower value 0.993 | locus YEL003W, strain gim4, stronger effect = lower value 0.978 | locus YEL037C, strain rad23, stronger effect = lower value 0.958 | locus YEL061C, strain CIN8 (second series), stronger effect = lower value 0.957 | locus YEL061C, strain CIN8, stronger effect = lower value 0.98 | locus YER002W, strain NOP16, stronger effect = lower value 0.99 | locus YER015W, strain faa2, stronger effect = lower value 0.975 | locus YER016W, strain bim1, stronger effect = lower value 0.964 | locus YER110C, stronger effect = lower value 0.967 | locus YER111C, strain swi4, stronger effect = lower value 0.973 | locus YER155C, strain BEM2 (second series), stronger effect = lower value 0.923 | locus YER155C, strain BEM2, stronger effect = lower value 0.998 | locus YER167W, strain BCK2, stronger effect = lower value 0.982 | locus YFR010W, strain ubp6, stronger effect = lower value 0.951 | locus YGL078C, strain dbp3, stronger effect = lower value 0.98 | locus YGL086W, strain mad1, stronger effect = lower value 0.966 | locus YGL167C, strain pmr1, stronger effect = lower value 0.939 | locus YGL173C, strain kem1, stronger effect = lower value 0.992 | locus YGL227W, strain vid30, stronger effect = lower value 0.937 | locus YGL240W, strain doc1, stronger effect = lower value 0.964 | locus YGL248W, strain PDE1, stronger effect = lower value 0.983 | locus YGL253W, strain hxk2, stronger effect = lower value 0.952 | locus YGR078C, strain PAC10, stronger effect = lower value 1.01 and 0.994 | locus YGR135W, strain pre9, stronger effect = lower value 0.989 | locus YGR229C, strain SMI1, stronger effect = lower value 1.01 | locus YGR252W, strain gcn5, stronger effect = lower value 0.911 | locus YHR013C, strain ard1, stronger effect = lower value 0.949 | locus YHR027C, strain rpn1, stronger effect = lower value 0.962 | locus YHR030C, strain SLT2, stronger effect = lower value 0.987 and 0.959 | locus YHR079C, strain IRE1 (second series), stronger effect = lower value 0.998 | locus YHR079C, strain IRE1, stronger effect = lower value 0.957 | locus YHR094C, strain hxt1, stronger effect = lower value 0.994 | locus YHR129C, strain ARP1, stronger effect = lower value 1 | locus YHR142W, strain chs7, stronger effect = lower value 0.965 | locus YHR200W, strain rpn10, stronger effect = lower value 1 | locus YIL066C, strain RNR3, stronger effect = lower value 0.985 | locus YIL073C, strain SPO22, stronger effect = lower value 0.959 | locus YIL125W, strain kgd1, stronger effect = lower value 0.983 | locus YIR030C, strain dcg1, stronger effect = lower value 0.981 | locus YJL092W, strain hpr5, stronger effect = lower value 0.963 | locus YJL095W, strain BCK1 (second series), stronger effect = lower value 0.96 | locus YJL095W, strain BCK1, stronger effect = lower value 1.03 and 0.994 | locus YJL115W, strain asf1, stronger effect = lower value 0.961 | locus YJL129C, strain trk1, stronger effect = lower value 0.963 | locus YJL134W, strain LCB3, stronger effect = lower value 0.984 | locus YJL154C, strain vps35, stronger effect = lower value 0.948 | locus YJL164C, strain tpk1, stronger effect = lower value 0.989 | locus YJL166W, strain qcr8, stronger effect = lower value 0.938 | locus YJL168C, strain set2, stronger effect = lower value 1 | locus YJL187C, strain SWE1 (second series), stronger effect = lower value 1 | locus YJL187C, strain SWE1, stronger effect = lower value 0.967 | locus YJR043C, strain POL32, stronger effect = lower value 1.02 | locus YJR066W, strain TOR1, stronger effect = lower value 0.926

— PubChem BioAssay AID1159580 (chemical genetic matrix, 2015)
